# Measured values from PubChem BioAssay (NCATS).
# Results filed as inconclusive are left out. A number with no mark means an inactive call. Active and inactive are the calls of the source. Calls follow the shape of the dose curve; as a rule, active = well fitted cell-killing curve with a large enough effect; inconclusive = small, poorly fitted or top-dose-only effect, or effect the other way; inactive = no such curve, though single readings can be large or run the other way.
# Assay: Quantitative High-Throughput drug screen in 47 multiple myeloma cell lines against the NCATS MIPE library collection: MM1S_ATCC cell viability assay (AID 1918980); also: nearly all actives have a fitted effect of over 45% in size
# Details: MM1S myeloma viability, CellTiter-Glo ATP luminescence, 48 h; series mostly up to 45.8 µM; viability (% of control): at the top concentration
# Source text: PI: Beverly A. Mock Ph.D.
# Laboratory of Cancer Biology and Genetics,
# Center for Cancer Research, National Cancer Institute,
# National Institute of Health, Bethesda, Maryland
# Drug resistance and disease progression are common in multiple myeloma (MM) patients, underscoring the need for new therapeutic combinations. […] We hypothesized that effective combinations would reduce MYC expression and enhance p16 activity. […] These preclinical data identify potentially useful drug combinations for evaluation in drug-resistant MM and reveal potential mechanisms of combined drug sensitivity.
# Described herein is the primary MIPE qHTS used to cherrypick compounds. Validated compounds were then further tested for potential synergistic activiy.
# [1] Peat TJ, Gaikwad SM, Dubois W, Gyabaah-Kessie N, Zhang S, Gorjifard S, Phyo Z, Andres M, Hughitt VK, Simpson RM, Miller MA, Girvin AT, Taylor A, Williams D, D'Antonio N, Zhang Y, Rajagopalan A, Flietner E, Wilson K, Zhang X, Shinn P, Klumpp-Thomas C, McKnight C, Itkin Z, Chen L, Kazandijian D, Zhang J, Michalowski AM, Simmons JK, Keats J, Thomas CJ, Mock BA. Drug combinations identified by high-throughput screening promote cell cycle transition and upregulate Smad pathways in myeloma. Cancer Lett. 2023 Aug 1;568:216284. doi: 10.1016/j.canlet.2023.216284. Epub 2023 Jun 24. PMID: 37356470; PMCID: PMC10408729.
# SEQUENCE No. (e.g., 1, 2, 3, etc.); […] (e.g., Cells, Incubation, Reagent, etc.); VALUE and DESCRIPTION.
# 1; Cells; 5 uL; white, solid bottom 1536-well Greiner assay plate.
# 2; Compounds; 23 nL; Kalypsis pin tool (Wako USA) equipped with a 1536-well pin head to transfer to the assay plates.
# 3; Incubation; 48 hours; 37C incubation.
# 4; Reagent;5uL; CellTiter Glo (Promega).
# 5; Detector; 425V; Luminescence; Viewlux PerkinElmer.
# NOTES (numbers refer to Sequence numbers above)
# 1. The cell-based screening methods employed in this study were like those previously published. Briefly, the corresponding myeloma cell lines were screened in 1,536-well plates with 500 cells, 5-uL per well for inhibition of cell viability (assessed by measuring ATP levels with CellTiterGlo).
# 2. NCATS MIPE 4.0 library of approved and investigational drugs were added using the Kalypsis pin tool. Wells treated with DMSO only for 100% viability and media only for 0% viability were used as controls.
# 3. The assay plates were covered and incubated for 48 hours in a 37C, 5% CO2 incubator with controlled humidity.
# 4. After 48 hours, CellTilter-GloTM luminescent substrate mix (Promega) reagent was added to the assay plate and plates we incubated for 5 min at room temperature.
# 5. Signal was measured as median relative luminescence units on a ViewLux (PerkinElmer) multiplate reader.
# [1] Heske CM, Davis MI, Baumgart JT, Wilson K, Gormally MV, Chen L, Zhang X, Ceribelli M, Duveau DY, Guha R, Ferrer M, Arnaldez FI, Ji J, Tran HL, Zhang Y, Mendoza A, Helman LJ, Thomas CJ. Matrix Screen Identifies Synergistic Combination of PARP Inhibitors and Nicotinamide Phosphoribosyltransferase (NAMPT) Inhibitors in Ewing Sarcoma. Clin Cancer Res. 2017 Dec 1;23(23):7301-7311. doi: 10.1158/1078-0432.CCR-17-1121. Epub 2017 Sep 12. PMID: 28899971; PMCID: PMC6636827.
# Potency is read from the fitted curve at half-maximal effect.
Structure (SMILES),Potency,viability (% of control)
O=c1[nH]c(=O)n([C@H]2C[C@@H](O)[C@@H](CO)O2)cc1C(F)(F)F,10.5 µM (active),–
Cc1ccc2c(c1)c1c(n2CCc2ccc(C)nc2)CCN(C)C1,–,110%
COc1ccc2ccc(=O)oc2c1CC=C(C)C,2.96 µM (active),–
OC1CCC(Nc2ncc3nc(Nc4c(F)cc(F)cc4F)n([C@@H]4CCOC4)c3n2)CC1 (stereo not given in full),11.8 µM (active),–
COc1ccc2cc1Oc1ccc(cc1)C[C@H]1c3cc(c(OC)cc3CCN1C)Oc1c(OC)c(OC)cc3c1[C@H](C2)N(C)CC3,18.7 µM (active),–
COc1cc([C@@H]2c3cc4c(cc3[C@@H](O[C@@H]3O[C@@H]5CO[C@@H](C)O[C@@H]5[C@H](O)[C@@H]3O)[C@H]3COC(=O)[C@H]23)OCO4)cc(OC)c1O,0.264 µM (active),–
CN(C)CC[C@H](CSc1ccccc1)Nc1ccc(S(=O)(=O)NC(=O)c2ccc(N3CCN(Cc4ccccc4-c4ccc(Cl)cc4)CC3)cc2)cc1[N+](=O)[O-],1.66 µM (active),–
COc1ccc(-c2cc(=O)c3c(O)cc(O[C@@H]4O[C@H](CO[C@@H]5O[C@@H](C)[C@H](O)[C@@H](O)[C@@H]5O)[C@@H](O)[C@H](O)[C@@H]4O)cc3o2)cc1O,18.7 µM (active),–
O[C@@H](COc1cccc2ncccc12)CN1CCN(C2c3ccccc3[C@@H]3[C@H](c4ccccc42)C3(F)F)CC1 (stereo not given in full),7.43 µM (active),–
CC(C)C[C@@H](N)[C@H](O)C(=O)N[C@H](C(=O)N[C@H](C(=O)N[C@@H](CC(=O)O)C(=O)O)C(C)C)C(C)C,23.5 µM (active),–
Cc1ccccc1-n1c(Cn2nc(-c3cccc(O)c3)c3c(N)ncnc32)nc2cccc(C)c2c1=O,1.32 µM (active),–
O=C(c1ccc(F)c(F)c1Nc1ccc(I)cc1F)N1CC(O)([C@H]2CCCCN2)C1,18.7 µM (active),–
CNc1nc(-c2ccc3c(N)n[nH]c3c2)cc(N2C[C@@H](C(=O)NC3CCCCC3)CC[C@@H]2C)n1,16.6 µM (active),–
COc1ccc(CCC(=O)Nc2nc3ccc(Cl)cc3s2)cc1OC,13.2 µM (active),–
COc1ccc(Cn2ccc3ccc(C(=O)NO)cc32)cc1,16.6 µM (active),–
CN1CCN(c2ncc(-c3cc(Cl)cc(Cl)c3Cl)c(N)n2)CC1,11.8 µM (active),–
CC(C)Oc1cc(Nc2nc(N[C@@H](C)c3ccc(F)cn3)ncc2Cl)[nH]n1,23.5 µM (active),–
CC(C)CNc1ccnc(NCc2csc(-c3ccccc3)n2)n1,20.9 µM (active),–
CC1C(=O)OC2C(O)C34C5CC(C(C)(C)C)C36C(OC(=O)C6O)OC4(C(=O)O5)C12O (stereo not given),20.9 µM (active),–
Nc1ncnc2c1c(-c1cccc(OCc3ccccc3)c1)cn2C1CC(CN2CCC2)C1 (stereo not given),2.96 µM (active),–

Structure (SMILES),Potency,viability (% of control)
O=C1CCCC(=O)C1C(=O)c1ccc(C(F)(F)F)cc1[N+](=O)[O-],18.7 µM (active),–
NCc1c[nH]c(=S)n1[C@H]1CCc2c(F)cc(F)cc2C1,23.5 µM (active),–
CC(=O)OCC(=O)[C@@]12OC(C)(C)O[C@H]1C[C@H]1[C@@H]3C[C@H](F)C4=CC(=O)C=C[C@]4(C)[C@@]3(F)[C@@H](O)C[C@@]12C,0.0372 µM (active),–
CCOC(=O)c1c(CSc2ccccc2)n(C)c2cc(Br)c(O)c(CN(C)C)c12,20.9 µM (active),–
NS(=O)(=O)c1ccc(Nc2nc(OCC3CCCCC3)c3[nH]cnc3n2)cc1,18.7 µM (active),–
CC[C@@H]([C@H](C)O)n1ncn(-c2ccc(N3CCN(c4ccc(OCC5CO[C@@](Cn6cncn6)(c6ccc(F)cc6F)C5)cc4)CC3)cc2)c1=O (stereo not given in full),–,112%
CO[C@H]1C=CO[C@@]2(C)Oc3c(C)c(O)c4c(O)c(c(C=NN5CCN(C)CC5)c(O)c4c3C2=O)NC(=O)C(C)=CC=C[C@H](C)[C@H](O)[C@@H](C)[C@@H](O)[C@@H](C)[C@H](OC(C)=O)[C@H]1C,–,136% [at 15.3 µM]
CCC[C@H](N[C@@H](C)C(=O)N1[C@@H]2CCCC[C@H]2C[C@H]1C(=O)O)C(=O)OCC,20.9 µM (active),–
CC(C)c1c(C(=O)Nc2ccccc2)c(-c2ccccc2)c(-c2ccc(F)cc2)n1CC[C@H](O)C[C@@H](O)CC(=O)O,16.6 µM (active),–
CCOc1ccccc1N=Nc1c(C)[nH]n(-c2nc(-c3ccccc3)cs2)c1=O,13.2 µM (active),–
Cc1ccc(NC(=O)c2cccc(N(C)C)c2)cc1NC(=O)c1ccc(O)cc1,0.418 µM (active),–
CCCC1OC2C[C@@H]3[C@H]4CCC5=CC(=O)C=C[C@]5(C)[C@H]4C(O)C[C@]3(C)[C@]2(C(=O)CO)O1 (stereo not given in full),0.0743 µM (active),–
CC[C@]1(O)C[C@H]2CN(CCC3=c4ccccc4=N[C]3[C@@](C(=O)OC)(c3cc4c(cc3OC)N(C)[C@H]3[C@@](O)(C(N)=O)[C@H](O)[C@]5(CC)C=CCN6CC[C@]43[C@@H]65)C2)C1,0.235 µM (active),–
COC(=O)Nc1ccc(-c2nc(N3CCOCC3)c3cnn(C4CCN(C(=O)OC)CC4)c3n2)cc1,0.0066 µM (active),–
Cc1cc(C(C)Nc2ccccc2)c2nc(N3CCOCC3)cc(=O)n2c1 (stereo not given),0.332 µM (active),–
COc1cc2ncnc(Nc3cc(Br)c(O)c(Br)c3)c2cc1OC,0.0026 µM (active),–
c1cc(OCCN2CCCCC2)cc(-c2n[nH]c3ccc(-c4ncn[nH]4)cc23)c1,23.5 µM (active),–
CCCCn1c(=O)n(Cc2ccccc2F)c(=O)c2[nH]c(Cc3ccc(NC(C)=O)cc3)nc21,20.9 µM (active),–
CNC(=O)[C@H](Cc1ccccc1)NC(=O)[C@H](CC(C)C)[C@H](CSc1cccs1)C(=O)NO,26.4 µM (active),–
CN(C)CCCNC(=O)c1ccc(-c2cc(O)c3ncccc3c2)cc1,20.9 µM (active),–
